CD11b adhes enh: enhancers of human CD11b/CD18 binding to fibrinogen; P05107+P11215; K562 CD11b/CD18 adhesion to fibrinogen, ATPlite luminescence; activation, % at 10 µM; 93,000 compounds, 0.07% hits; AID 1499;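 active = 10 µM primary screen giving 50% or more activity, confirmed by 40% or more on retest at that dose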
Target sequence (P05107 whole entry, looked up, other chains not shown): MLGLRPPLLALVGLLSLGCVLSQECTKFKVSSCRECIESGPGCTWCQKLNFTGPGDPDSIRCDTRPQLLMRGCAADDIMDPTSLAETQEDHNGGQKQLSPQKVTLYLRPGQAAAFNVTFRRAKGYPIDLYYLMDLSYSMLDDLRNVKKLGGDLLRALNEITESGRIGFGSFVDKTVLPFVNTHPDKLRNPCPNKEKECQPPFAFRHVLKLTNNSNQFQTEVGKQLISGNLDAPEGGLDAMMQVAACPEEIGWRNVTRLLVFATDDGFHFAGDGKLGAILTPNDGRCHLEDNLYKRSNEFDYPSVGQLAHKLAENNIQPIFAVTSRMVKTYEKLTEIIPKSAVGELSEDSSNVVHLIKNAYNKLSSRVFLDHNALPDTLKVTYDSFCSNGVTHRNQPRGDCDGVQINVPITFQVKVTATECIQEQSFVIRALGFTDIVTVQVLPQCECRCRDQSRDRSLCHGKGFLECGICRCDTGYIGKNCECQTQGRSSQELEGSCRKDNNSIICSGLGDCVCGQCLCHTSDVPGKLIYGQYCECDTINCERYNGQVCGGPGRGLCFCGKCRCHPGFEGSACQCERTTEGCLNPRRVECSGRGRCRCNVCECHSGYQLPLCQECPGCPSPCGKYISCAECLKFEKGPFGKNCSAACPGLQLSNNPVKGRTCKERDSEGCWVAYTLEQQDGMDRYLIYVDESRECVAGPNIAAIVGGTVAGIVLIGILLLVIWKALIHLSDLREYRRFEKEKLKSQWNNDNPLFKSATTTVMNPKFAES
CD11b adhes inh: inhibitors of human CD11b/CD18 binding to fibrinogen; K562 CD11b/CD18 adhesion to fibrinogen, ATPlite luminescence; Mn2+ added to activate the integrin; inhibition, % at 10 µM; 93,000 compounds, 0.54% hits;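 active = primary inhibition of 50% or more at 10 µM, then 40% or more on retest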
FAK inh: FAK (human) kinase inhibition; inhibition, %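 (tested at 7 µM)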; biochemical FAK kinase activity assay; Q05397; 97,000 compounds, 0.84% hits;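 note: 0% = DMSO and 100% = reference compound high control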
PTK2B oligo ant: antagonists of human Pyk2 oligomerization; AID 1347419; Q293 cells, Pyk2 FERM NanoBiT luminescence; active compounds read low; 99,000 compounds, 0.83% hits; z-score (the deposit names both 25 µM and 10 µM);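 active = Z-score of -3 or lower, scaled per plate to the spread of control and sample wells; inactive = z-score above -3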;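 note: negative z-score means lost luminescence so less FERM oligomerization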
FAK inh confirm: FAK (human) inhibition confirmed; shares compounds with FAK inh; FAK kinase biochemical inhibition assay; inhibition, % at 7 µM; 750 compounds, 28% hits; AID 794
Numbers without * were called inactive; . = no result given. An excerpt weighted towards active compounds, which were near 1.8% of everything screened. Cut-off read from the data, not from the text of the source, unless noted: active = inhibition above about 19%; inactive = the rest.

SMILES | CD11b adhes enh | CD11b adhes inh | FAK inh | PTK2B oligo ant | FAK inh confirm
COc1ccc(C2CC(c3ccc(Br)cc3)Nc3nc(N)nn32)cc1 (stereo not drawn) | 4 | -12 | 5 | -0.77 | .
N=c1oc2c3c4c(cc2cc1C(=O)Nc1ccccc1)CCCN4CCC3 | 29 | -6 | 29* | -0.57 | 0
COc1cc(/C=C/C(=O)OCC(=O)c2c[nH]c3ccccc23)ccc1OC(F)F | 14 | 14 | . | . | .
CCOC(=O)N1CCC(NC(=O)C(NC(=O)C2CCC(C)CC2)C(C)CC)CC1 (stereo not drawn) | -4 | -14 | -2 | . | .
Cc1ccc(CCSc2ccc(C(C)C)cc2)cn1 | -4 | 72 | . | -0.04 | .
O=C(Nc1ccc2c(c1)OCCO2)c1cccc2nc3ccccc3nc12 | . | . | 38* | -2.4 | 16
O=C(O)C(Cc1ccccc1)N1C(=O)/C(=C/c2ccccc2)SC1=S (stereo not drawn) | . | . | . | 0.56 | .
O=P(O)(O)c1ccccc1OCCOCCOc1ccccc1P(=O)(O)O | . | . | . | 0.21 | .
O=C(Nc1ccccc1-c1ccccc1)c1ccc(NC(=O)c2ccco2)cc1 | -2 | 6 | -1 | -1.5 | .
CCCOc1ccc(/C=N/NC(=O)c2ccc(Cn3cc([N+](=O)[O-])cn3)o2)cc1 | 3 | -9 | 24* | -0.93 | 19
Cc1ccc(NC(=O)C2CCCO2)cc1[N+](=O)[O-] (stereo not drawn) | 10 | -3 | . | . | .
Cc1cccc(NC(=O)NCc2ccc3c(c2)cc(C)n3C)c1 | 51 | 12 | 22* | . | -7
O=C(CSc1nnnn1-c1ccccc1)Nc1ccc(N2CCOCC2)c(Cl)c1 | -2 | -16 | -2 | -1.7 | .
COC(=O)c1cn(Nc2ncc(C(F)(F)F)cc2Cl)c(=O)c2ccccc12 | -3 | -6 | 0 | -0.54 | .
Oc1ccc2ccccc2c1C=Nc1ccc(N2CCOCC2)cc1 | 0 | -6 | 46* | . | 49*
O=c1[nH]nnc2sc3c(c12)CCCC3 | . | . | 27* | -1 | 13
CCC(=O)Nc1nc2nc(-c3ccccc3)cc(-c3ccccc3)n2n1 | 3 | -15 | 24* | -1.4 | 8
O=C(CNC(=O)c1ccco1)OCC(=O)c1ccc2c(c1)CCCC2 | . | . | 27* | 2.1 | -3
Cc1cc(N)ccc1N1CCCC1 | . | . | 74* | -0.69 | 58*
COC(=O)/C(=C/Nc1ccc(O)cc1)[N+](=O)[O-] | -3 | 2 | 38* | -0.79 | -3
O=C(Nc1cccc(-c2cnc3ccccc3n2)c1)c1ccccc1 | . | . | 4 | 0.08 | .
N#CC(c1ccccc1)N(CCCCl)C(=O)c1ccccc1 (stereo not drawn) | 0 | 12 | . | . | .
Cc1ccc2c(c1)cc1c(=O)[nH]ncn12 | . | . | 37* | 0.04 | 12
COc1ccc(NC(=S)NC(NC(=O)c2ccccc2Cl)C(Cl)(Cl)Cl)c([N+](=O)[O-])c1 (stereo not drawn) | 6 | 14 | 5 | -1.1 | .
CC(C)CN(C(=O)COC(=O)c1cc2c(s1)CCC2)C1CCS(=O)(=O)C1 (stereo not drawn) | 70 | -20 | 30* | 0.26 | 9
SMILES | CD11b adhes enh | CD11b adhes inh | FAK inh | PTK2B oligo ant | FAK inh confirm
O=C(c1cc2nc(-c3ccco3)cc(C(F)(F)F)n2n1)N1CCN(Cc2ccccc2)CC1 | 0 | 8 | 0 | -0.63 | .
COCCNC(=O)C(c1ccc(C)o1)N(C(=O)c1snc(C(N)=O)c1N)c1cccc(C)c1 (stereo not drawn) | -1 | -8 | 20* | -0.94 | 6
Cc1nc2ccccc2n1CC(=O)N/N=C\C=C\c1ccccc1 | . | . | 5 | -0.03 | .
CC(C)OCCCn1c(=N)c(C(N)=S)cc2c(=O)n3ccccc3nc21 | 12 | -14 | 32* | -0.04 | 6
COc1ccccc1NC(=O)CC(NC1CCCCC1)C(=O)O (stereo not drawn) | 5 | -8 | . | . | .
O=C1c2ccccc2C(=O)N1CCc1csc(-c2cccc(F)c2)n1 | -2 | -12 | 0 | -1.3 | .
CCCc1nnc(NC(=O)CCC(=O)N2CCN(C3c4ccccc4-c4ccccc43)CC2)s1 | 1 | 0 | . | . | .
CCN1CCc2c(sc(N)c2C#N)C1 | -3 | 2 | 26* | -0.7 | 19*
C[N+]1(C)CCC(=C2c3ccccc3CC(=O)c3sccc32)CC1 | 0 | 8 | 27* | -0.02 | -1
CC(C)c1nc(SCC(=O)Nc2nc3c(s2)CCCC3)c2ccccc2n1 | -3 | 57 | 20* | 0.7 | 8
Cc1sc2nc3c4ccccc4c(NCc4ccco4)nn3c(=O)c2c1C | 44 | -3 | -6 | 0.12 | .
CCCN1CCCc2cc(CN)ccc21 | -2 | 10 | 24* | -0.02 | 18
COc1cccc(C(=O)NC2CC3CCCC(C2)N3CC(=O)Nc2ccccc2)c1 (stereo not drawn) | . | . | 22* | 0.17 | 7

Screening data: PubChem BioAssay, several laboratories
